Experimental data taken from the OligoGym collection.

Key:
Experiment in all cases: pooled miR-30 sensor sort-seq; sequence = guide strand
Details in all cases: shRNA
CELA2A = biological target: CELA2A
CEACAM7 = biological target: CEACAM7
CENPE = biological target: CENPE
CHCHD8 = biological target: CHCHD8
CHI3L1 = biological target: CHI3L1
CLDN16 = biological target: CLDN16
CNOT1 = biological target: CNOT1
COL20A1 = biological target: COL20A1
COL23A1 = biological target: COL23A1
COL4A2 = biological target: COL4A2
Note: reference of the scale not given here.

TAGTAGTTGCAGCCGAGGCGAG
sensor-assay potency score (higher = more potent) (CELA2A): -1.3

TCTTAGAGACACTGACTGCCAG
sensor-assay potency score (higher = more potent) (CELA2A): -0.61

AATCATGATGCTGACAGCGGTC
sensor-assay potency score (higher = more potent) (CEACAM7): -0.463

TTAGTTGCATCTCTTGATCTTT
sensor-assay potency score (higher = more potent) (CENPE): 0.409

TACTTCTTCATTCACAAGATTT
sensor-assay potency score (higher = more potent) (CEACAM7): -1.52

TTTGCTTGTATGTAGTTGCAAG
sensor-assay potency score (higher = more potent) (CENPE): -0.96

ATGTAATTGGAGACCCGCGTGA
sensor-assay potency score (higher = more potent) (CELA2A): -0.77

TGTAGTATCTGAGTCAACCTTA
sensor-assay potency score (higher = more potent) (CENPE): 0.878

TTGTCTTGTATCTCTTTCCTCA
sensor-assay potency score (higher = more potent) (CENPE): 0.236

AAGATTTTCTTTTATAACGTGT
sensor-assay potency score (higher = more potent) (CEACAM7): 0.163

TTGACTTATATTTTTTACATAT
sensor-assay potency score (higher = more potent) (CEACAM7): -1.26

TCGATAGTTGGCATGCACCCTT
sensor-assay potency score (higher = more potent) (CEACAM7): -0.656

AATCTTAGAGACACTGACTGCC
sensor-assay potency score (higher = more potent) (CELA2A): 0.508

AATATCTTTGTTCTCCACCGGA
sensor-assay potency score (higher = more potent) (CEACAM7): -0.351

TTCCTCTATAATCTTGCTGGGT
sensor-assay potency score (higher = more potent) (CHCHD8): -1.07

TTGAGTGTGTTGAGCATGCCGT
sensor-assay potency score (higher = more potent) (CHI3L1): -0.388

TATCTTGGCAATGTCATAGCTG
sensor-assay potency score (higher = more potent) (CHI3L1): 0.682

TTTACTTTTTCTCACGCCCTGC
sensor-assay potency score (higher = more potent) (CLDN16): -0.567

TTATATGTAACTCTTTATCAGG
sensor-assay potency score (higher = more potent) (CNOT1): -0.895

TATTCTTCAAACAAGTTCCTTA
sensor-assay potency score (higher = more potent) (CNOT1): 0.402

TTGAAGAGCGTGAAGGTCGGGG
sensor-assay potency score (higher = more potent) (COL20A1): 0.169

TCTACCTTCATCTCCTTCCTGG
sensor-assay potency score (higher = more potent) (COL23A1): 0.0937

TAGAGCTAGACCCTCGTGGGGG
sensor-assay potency score (higher = more potent) (COL23A1): -0.316

TAGGACTTGTCGTTCCGGCTGG
sensor-assay potency score (higher = more potent) (COL4A2): 0.103

TACATCTGCATTCCCCAGCGTC
sensor-assay potency score (higher = more potent) (COL4A2): -0.779

TCTATCTCCTTTTAGCCCGGGG
sensor-assay potency score (higher = more potent) (COL4A2): -0.278

TAGTCCGTCCAACTTCTCCCGC
sensor-assay potency score (higher = more potent) (COL23A1): -1.02

TTGCATTCGATGAATGGTGTGG
sensor-assay potency score (higher = more potent) (COL4A2): 0.0414

TTGCTGGGAACACTTGCTGGAG
sensor-assay potency score (higher = more potent) (COL23A1): -1.43

TTGTCCTTGGTCTCCCCGGGGG
sensor-assay potency score (higher = more potent) (COL23A1): -1.12
